High-throughput results deposited in PubChem BioAssay by National Center for Advancing Translational Sciences (NCATS).
Compounds with a hit are over-represented: about 11% of the library has one in this group of screens.
ALDH1A1 inh: blocks purified human ALDH1A1 activity | P00352 | Purified ALDH1A1, NADH fluorescence, propionaldehyde substrate | Potency, µM (titrated, usually from 75.3 µM), for the others: at the highest dose activity, negative = inhibition, usual class: inhibitors | 220,000 tested, 7.3% active | AID 1030;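 further: potency means the concentration at half of the fitted maximal effect; plate controls were no enzyme wells and a reference inhibitor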
HPGD inh: HPGD (human) dehydrogenase inhibition; Potency, µM, for the others: top-dose activity change, negative = inhibition, usual class: inhibitors; P15428; 150,000 tested, 4.3% active; purified HPGD, NADH fluorescence kinetic, PGE2 substrate; further: potency means the concentration at half of the fitted maximal effect
Target sequence (P15428 whole entry, looked up): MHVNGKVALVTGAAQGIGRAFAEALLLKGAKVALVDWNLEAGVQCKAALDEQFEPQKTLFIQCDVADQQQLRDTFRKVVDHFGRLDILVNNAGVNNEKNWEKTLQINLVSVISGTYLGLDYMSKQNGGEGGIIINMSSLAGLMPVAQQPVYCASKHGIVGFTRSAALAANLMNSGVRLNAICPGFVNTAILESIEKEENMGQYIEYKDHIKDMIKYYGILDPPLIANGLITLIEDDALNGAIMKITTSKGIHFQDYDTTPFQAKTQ
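20 nM HPGD preincubated 15 min at room temperature with compound in 50 mM Tris-HCl pH 8, 0.01% Tween 20. Started with 1 mM NAD+ and 30 uM prostaglandin E2; NADH fluorescence (360/450 nm) read 5 times over 30-s intervals, last minus first.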
PNC assembly inh: blocks assembly of the perinucleolar compartment. PC3M PTB-GFP, PNC prevalence imaging, 16 h; hits give low values. activity change (PNC), negative = inhibition, % at 10 µM. 140,000 tested, 3.1% active. AID 2417;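 active means readout at or below -70, meaning at least 70% loss of cells showing the perinucleolar compartment, a nuclear body marking cancer cells; inconclusive means readout between -30 and a set limit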;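 further: plate controls were DMSO wells for no effect and camptothecin positive control wells for full effect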
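Read-out is percentage of cells bearing a perinucleolar compartment, from automated 20x imaging of fixed, Hoechst-stained PC3M PTB-GFP cells. Cells were seeded 4 h, then exposed 16 h to compound (23 nl of library stock) in duplicate plates.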
Starred values were filed as active, the others as inactive; ? = inconclusive; / = no result given; [ ] = another dose, or the depositor's remark. Unless noted, the call rests on the fitted dose curve; in most records, active means well fitted inhibition curve with a large enough effect (not every such curve was filed as active); inconclusive means small, poorly fitted or top-dose-only effect, or another doubt; inactive means no such curve, though single readings can be large or run the other way. Unless noted, on the % scale 0 is the no-effect control and ±100 the full control effect.

SMILES	ALDH1A1 inh	HPGD inh	PNC assembly inh
Nc1nc2c(ncn2[C@@H]2C=C[C@@H](CO)C2)c(=O)[nH]1	-11.6%[13.5 µM]	-15.0%	/
O=C(/C=C/c1ccc(Cl)c([N+](=O)[O-])c1)Nc1cccnc1	-9.7%	?	30.5
O=C(NCc1ccc(N2CCCC2=O)cc1)c1ccc(F)cc1	7.2%	/	/
COCCCNC(=O)Nc1ccc2c(c1)N(C)C(=O)CS2	17.3%	-10.9%	35.3
COc1ccc(CCN2C(=NC(=O)CC(C)C)SC3CS(=O)(=O)CC32)cc1 (stereo not drawn)	?	0.2%	?
CC(NS(=O)(=O)/C=C/c1ccccc1)c1ccccc1 (stereo not drawn)	-4.2%	/	/
O=C(COC(=O)Cc1ccccc1F)Nc1cc(S(=O)(=O)N2CCOCC2)ccc1N1CCCC1	0.6%	?	48.4
O=C(O)c1cccc(NC(=O)c2ccc(S(=O)(=O)c3ccccc3)cc2)c1	5.0%	-15.5%	34.6
Fc1ccc(C(CNC(=S)NC2CCCCC2)N2CCOCC2)cc1 (stereo not drawn)	8.9%	/	/
COc1ccc(OC)c(S(=O)(=O)NCCc2ccccc2)c1	?	-7.2%	18.1
CCCCn1c(CCC(=O)O)nc2cc(S(=O)(=O)N(C)C)ccc21	2.2%	/	/
COc1ccc(CCN(C(=O)C(F)(F)F)C(C(=O)NC2CCCCC2)c2ccc(C)s2)cc1OC (stereo not drawn)	7.6%	-4.0%	?
COc1ccc(O)c(C2=Nc3ccccc3N=C(c3ccco3)C2)c1	2.2%	-4.2%	1.6
COC(=O)c1ccc(C)c(NC(=O)CCc2ccc(OC)cc2)c1	20µM*	-27.1%	-7.3
COc1cccc2sc(N(CCCN(C)C)C(=O)c3sc4ccccc4c3Cl)nc12	3.8%	-10.7%	-8.8
S=c1[nH]nc(-c2ccncc2)n1/N=C/C(Cl)=C\c1ccccc1	-14.2%	/	/
CCOC(=O)c1[nH]c(C)c(C(=O)OCCOc2cccc(C)c2)c1C	14.6%	2.0%	?
CC(=O)[C@@H]1[C@H]2[C@H](C(=O)[C@H]3OC[C@@H]2O3)[C@H]2C=Cc3ccccc3N21	25.1µM*	-24.9%	/
CC(Oc1cccc(Cl)c1)C(=O)NCc1ccc(S(N)(=O)=O)cc1 (stereo not drawn)	-8.0%	/	/
C=CCC(C)(O)C(=O)OCC (stereo not drawn)	-15.6%	-6.5%	/
CCn1c(SCC(=O)c2ccc(NS(=O)(=O)c3ccccc3)cc2)nnc1-c1cccs1	?	22.4µM*	6.7
CC(C)N1C(=O)S/C(=C/c2cccnc2)C1=O	12.6µM*	1.3%	-16.6
COc1ccc(S(=O)(=O)NC(CC(=O)NC2CCCC2)c2ccco2)cc1 (stereo not drawn)	?	-12.8%	50.1
Nc1c(C(=O)NCC2CCCO2)sc(=S)n1-c1ccccc1 (stereo not drawn)	14.1µM*	25.1µM*	-3.2
Cc1cccc(NC(=O)CSc2nc3[nH]ncc3c(=O)n2-c2ccccc2)c1	4.47µM*	-11.1%	13.6
SMILES	ALDH1A1 inh	HPGD inh	PNC assembly inh
C1CCC(N=C(NC23CC4CC(CC(C4)C2)C3)N2CCOCC2)CC1	-3.3%	-16.3%	/
O=c1nc2n(c3c4c(sc13)CCC4)CCC2	17.8µM*	-19.8%	22.7
COc1ccc(C(=O)NCCSc2ccc(C)cc2)cc1	10µM*	-13.3%	-13.2
COC(=O)CSc1nnc(C)n1-c1cccc(OC)c1	7.3%	-19.5%	-96.5*
Cc1nnc(SCC(=O)c2ccccc2)n1Cc1ccccc1	-2.5%	-2.8%	11.8
Cn1cccc1C(=O)N1CCC2(CCCN(Cc3ccc(C#N)cc3)C2)CC1	-14.3%	-2.2%	/
Cc1nn(-c2ccccc2)c2c1C1(C(=O)N3c4c(cccc41)C(C)CC3(C)C)C(C#N)=C(N)O2 (stereo not drawn)	0.251µM*	-27.2%	24.2
CN(CCC#N)C(=O)CSc1nnc(-c2ccco2)n1N	9.0%	/	/
CCCn1nnc(NC(=O)c2ccccc2Cl)n1	4.4%	-16.7%	50.7
Oc1ccc(C=Nc2ccccc2-c2nc3ccccc3[nH]2)cc1	1.9%	?	?
c1ccc2c(c1)OCC(c1nnc3n1-c1ccccc1SC3)O2 (stereo not drawn)	?	12.6µM*	-9.2
CCNC(=O)C/C(C)=N/NC(=O)C12CC3CC(CC(C3)C1)C2	3.98µM*	-13.0%	-7.0
O=C(Nc1nccs1)c1ccc(-c2ccc(Cl)cc2)o1	-11.8%	/	/
Cc1ccc(CC(=O)NCC(c2ccco2)N(C)C)cc1C (stereo not drawn)	-5.5%	/	/
CCC(=O)OCCNc1cc(SCCC(=O)OC)c2nonc2c1[N+](=O)[O-]	?	?	24.7
CCOC(=O)C1CCCN(S(=O)(=O)c2ccc(C)cc2)C1 (stereo not drawn)	8.91µM*	-12.2%	132.0
Cc1cccc(-c2noc(-c3cc4ccccc4oc3=O)n2)c1	?	?	-106.0*
CC(=O)Nc1ccccc1N(C)S(=O)(=O)c1ccc(C)cc1	-11.4%	-8.1%	-13.9
CC(/C=C/c1ccc2c(c1)OCO2)=N/NC(=O)c1ccc(C)nc1	-7.9%	-19.6%	68.0
COc1ccc(C(=O)/C=C/NCc2ccc(F)cc2)cc1OC	22.4µM*	/	/
CCn1cc(NC(=O)CCl)c(C)n1	4.47µM*	/	/
CCOc1ccc(-c2nnc(SCc3nnc(-c4ccccc4)o3)n2-c2ccccc2F)cc1	4.2%	12.6µM*	-25.4
COCCNc1nc(-c2ccccc2Cl)nc2ccccc12	3.8%	/	/
COc1cc(/C=N\n2nnnc2N)ccc1OCc1ccc(F)cc1	?	?	25.4
Clc1cccc(Cl)c1Cn1cnc2c(N3CCCCCC3)ncnc21	?	?	-26.4
SMILES	ALDH1A1 inh	HPGD inh	PNC assembly inh
CC(=O)N(C(C)=O)c1c(C#N)c(C)n(-c2ccccc2)c1C(=O)c1ccccc1	-4.5%	5.3%	-92.5*
CC1(C(=O)NC2CCCC2)CCC(=O)N1Cc1ccccc1Cl (stereo not drawn)	0.7%	-6.0%	-87.6*
O=C(O)CN(c1ccccc1)C1SC(=O)NC1=O (stereo not drawn)	?	-6.5%	17.6
CCC(COC(=O)Nc1cccc(C)c1)NC(=O)OCC(C)C (stereo not drawn)	-14.0%	-13.8%	?
CC(=O)Nc1ccc(S(=O)(=O)NC2(C(F)(F)F)C(=O)Nc3c2c(=O)[nH]c(=O)n3Cc2ccco2)cc1 (stereo not drawn)	-4.9%	/	/
O=C(NCCCN1CCOCC1)c1ccc(CS(=O)(=O)Cc2ccc(Cl)cc2)o1	8.3%	-10.4%	0.3
CCC1(C)N(O)C(C)(C)C(c2ccc(F)cc2)=[N+]1[O-] (stereo not drawn)	7.8%	-7.4%	-100.0*
CCCCc1nc2ccccc2c(NC(=O)CNC(C)(C)C)c1CCC	3.3%	10.1%	35.7
O=C(COC(=O)Cc1ccsc1)NCc1ccccc1	5.2%	-4.4%	30.8
CC[n+]1c(/C=C2/C=C(C)CC(C)(C)C2)sc2ccc(OC)cc21	8.91µM*	-25.5%	-30.0
O=C1N=C(N2CCCC2)S/C1=C\c1ccccc1	?	-17.5%	-9.6
O=C1CCC/C(=N/Nc2ccc(Cl)cc2)C1	1.58µM*	/	/
Cc1ccc(-n2cc(-c3ccccc3)c3c(NN4CCOCC4)ncnc32)cc1	0.3%	-25.3%	?
OCCC1CN(Cc2ccon2)CCN1Cc1ccccc1 (stereo not drawn)	-1.7%	/	/
Cc1cc(OCC(=O)NC(C)C)ccc1Cl	-0.3%	/	/
